Among the data in PubChem BioAssay (NCI) are growth values, retold here.

This is part of a sample that, as a whole, favours compounds with a hit. Of some 83,000 tested, about 20% had one in any assay.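 Note: values are percent growth. 100 is the growth of untreated cells, values between 100 and 0 indicate rising inhibition; between -100 and 0 indicates cell death.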 Values without a mark were called inactive. Calls of active or inactive are those of the source. Rule for the calls: active = growth percent below 10; inactive = the rest.

One experiment concerns RPMI-8226 leukemia. The experiment can be described thus: NCI-60 one-dose screen, 48 h (100 = growth as untreated, 0 = no growth, -100 = all killed). Conditions: 10 µM unless noted.
With `NC(=O)c1c(NC(=O)c2cccc(OC(F)(F)F)c2)sc2c1CCC(=O)C2`, the growth was 6.56% (active). For `O=C(NNc1nc2cc(F)c(F)cc2n2cccc12)c1ncccn1`, the growth is 20.8%. With `O=c1c2ccccc2nc(COc2ccccc2)n1/N=C/C=C/c1ccccc1`, the growth is 87.5%.

A further experiment deals with OVCAR-8 ovarian. The experiment is described as above. The settings on record: 10 µM unless noted.
For `CCC(=O)Nc1ccc(-c2nc(-c3cccc(O)c3)c(-c3ccnc(Br)c3)[nH]2)cc1`, the growth was 51.8%. As for `NC(=O)c1c(NC(=O)c2cccc(OC(F)(F)F)c2)sc2c1CCC(=O)C2`, the growth is 53%. Regarding `COc1cc(C2=NN(C(C)=O)C(c3ccc(N4CCOCC4)cc3)C2)cc(OC)c1OC` (stereo unspecified), the growth is 101%. On to `CCC(=O)Nc1cc(Nc2cc(NC3CC3)n3ncc(C#N)c3n2)ccc1C`, for which the growth was 43.4%.

As to `O=C(CSc1ccc(-c2nc3ccccc3[nH]2)cn1)N1CCN(c2ccccc2F)CC1`, the growth is 37.4%. Turning to `NCCN1CCN(c2nc(-c3ccccc3)nc3nc(-c4ccccc4)oc23)CC1`, the growth was -16.4% (active).

In the case of `CCN(CC)Cc1c(-c2cccc(OC(F)(F)F)c2)[nH]c2ccc(N3CCCC3)cc2c1=O`, the growth was 96.2%. In the case of `C#C[C@]1(O)CC[C@H]2[C@@H]3CC=C4c5sc(-c6ccc(OC)cc6)nc5CC[C@]4(C)[C@H]3CC[C@@]21C`, the growth is 84.6%. As for `C#C[C@]1(O)CC[C@H]2[C@@H]3CC=C4c5sc(Nc6cc(OC)ccc6OC)nc5CC[C@]4(C)[C@H]3CC[C@@]21C`, the growth is 40.1%.

For `O=C(Nc1cccc(-c2nc(-c3ccc(NC(=O)c4cccnc4)cc3Cl)no2)c1)Nc1ccc(NC(=O)C2CC2)c(C(F)(F)F)c1`, the growth was -16.8% (active). Regarding `O=C(Nc1ccc(-c2nc(-c3cccc(O)c3)c(-c3ccnc(Br)c3)[nH]2)cc1)c1ccccc1`, the growth was 24.3%. For `COc1ccccc1N1CCN(C2=NN=C(c3cccc(Cl)c3)c3ccccc3C2)CC1`, the growth is 13%.

Consider `O=C(NNc1nc2cc(F)c(F)cc2n2cccc12)c1ncccn1`, for which the growth was 21.9%. Turning to `O=C(CN1C(=O)CSC1=O)Nc1ccc(C(=O)/C=C/c2cc3ccccc3nc2Cl)cc1`, the growth was 77.7%. As to `O=C(C[n+]1ccnc2ccccc21)c1ccc(O)c(O)c1`, the growth was 48.4%.

In the case of `Cn1ccnc1C(=O)/C=C/c1ccc(C(=O)Nc2ccc(NC(=O)CCNC(=O)c3csc(Br)n3)cc2)cc1`, the growth was 63.9%.

Consider `COc1ccc(Oc2ccc(C3CC(c4cc(OC)c(OC)c(OC)c4)=NN3C(C)=O)cc2)cc1` (stereo unspecified), for which the growth is 30.3%. In the case of `O=C1/C(=C/c2ccccc2[N+](=O)[O-])Oc2ccc(O)cc21`, the growth was 20.7%. In the case of `O=c1c2ccccc2nc(COc2ccccc2)n1/N=C/C=C/c1ccccc1`, the growth is 100%.

Turning to `C#C[C@]1(O)CC[C@H]2[C@@H]3CC=C4c5sc(C6CC6)nc5CC[C@]4(C)[C@H]3CC[C@@]21C`, the growth is 88.3%.

`Cc1ccc(S(=O)(=O)N/N=C/c2cn(-c3ccc(F)cc3)nc2-c2ccc(S(C)(=O)=O)cc2)cc1`: the growth was 102%. Turning to `C#C[C@]1(O)CC[C@H]2[C@@H]3CC=C4c5sc(-c6ccccn6)nc5CC[C@]4(C)[C@H]3CC[C@@]21C`, the growth was 91.8%. Regarding `CCOC(=O)c1c(NC(=O)c2cccc(C(F)(F)F)c2)sc2c(CN3CCN(C)CC3)c(O)ccc12`, the growth was -35.2% (active). For `CCOC(=O)Nc1ccc(-c2nc(-c3cccc(O)c3)c(-c3ccnc(Br)c3)[nH]2)cc1`, the growth is 10.7%.

For the compound `COc1ccc(NS(=O)(=O)c2ccc(-c3cnc(C4CC4)o3)cc2)cc1Cl`, the growth is 40.4%. With `O=S(=O)(Nc1ccc(I)c(Cl)c1)c1ccc(-c2cnc(C3CC3)o2)cc1`, the growth is 38.9%. Regarding `O=S(=O)(Nc1ccc2c(c1)OC(F)(F)O2)c1ccc(-c2cnc(C3CC3)o2)cc1`, the growth is 56.3%.

`O=C(CN1CCN(c2cc(=O)n(-c3ccccc3)c3ccccc23)CC1)Nc1ccc([N+](=O)[O-])cc1`: the growth was 91.3%.

`CN(c1ccc(Cl)cc1)S(=O)(=O)c1ccc(-c2cnc(C3CC3)o2)cc1`: the growth is 30.7%. For the compound `O=C(/C=C/c1cn(-c2ccccc2)nc1-c1ccc(Cl)cc1)c1cc2ccccc2oc1=O`, the growth is 52.8%.

Regarding `O=C1C[C@@H](c2ccccc2)Oc2c(Cc3ccccc3O)c(O)c(Cc3cc(Cc4cc(Cc5ccccc5O)ccc4O)ccc3O)c(O)c21`, the growth was 97.2%. As to `CCC(CC)N1C(=O)/C(=c2\sc3n(c2=O)C2C(NN=3)N(CC)C(=O)N2CC)c2ccccc21` (stereo unspecified), the growth is 34.8%. In the case of `COC(=O)Nc1ccc(-c2nc(-c3cccc(O)c3)c(-c3ccnc(Br)c3)[nH]2)cc1`, the growth is 35.6%. With `CC(=O)Nc1ccc(NC(=O)Nc2cccc(-c3nc(-c4ccc(NC(=O)c5cccs5)cc4Cl)no3)c2)cc1C(F)(F)F`, the growth was -15.8% (active). In the case of `O=S(=O)(Nc1cc(Cl)cc(Cl)c1)c1ccc(-c2cnc(C3CC3)o2)cc1`, the growth was 47%. On to `CC(=O)Nc1ccc(NC(=O)Nc2cccc(-c3nc(-c4ccc(NC(=O)c5cccnc5)cc4Cl)no3)c2)cc1C(F)(F)F`, for which the growth is -9.07% (active). Regarding `O=C(Nc1cccc(-c2nc(-c3ccc(NC(=O)c4cccs4)cc3Cl)no2)c1)Nc1ccc(NC(=O)C2CC2)c(C(F)(F)F)c1`, the growth was 2.05% (active). The same measure, in the same setting: with `CN1C(=O)N(C)C2Nn3c(s/c(=C\c4ccccn4)c3=O)=NC21` (stereo unspecified) the figure was 101%.
